The values below come from PubChem BioAssay AID1079 (Emory University Molecular Libraries Screening Center, 2008).

The assay concerns the target Estrogen receptor (Homo sapiens) (UniProt P03372). Put plainly: ERα–SRC-3 coactivator interaction inhibitors, confirmation, orthogonal assay, biochemical, ELISA, streptavidin-HRP readout (AID 1079). Background: An ELISA detects its analyte on a solid surface through an enzyme-linked reagent.

Entries with a potency or affinity are not part of this list. The source made the active and inactive calls.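 The calls were made as follows: active = fitted half-effect concentration IC50 at or below a set limit, with percent of control there 60 or less; inactive = the rest.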

Estrogen receptor (Homo sapiens), sequence (P03372 whole entry, looked up): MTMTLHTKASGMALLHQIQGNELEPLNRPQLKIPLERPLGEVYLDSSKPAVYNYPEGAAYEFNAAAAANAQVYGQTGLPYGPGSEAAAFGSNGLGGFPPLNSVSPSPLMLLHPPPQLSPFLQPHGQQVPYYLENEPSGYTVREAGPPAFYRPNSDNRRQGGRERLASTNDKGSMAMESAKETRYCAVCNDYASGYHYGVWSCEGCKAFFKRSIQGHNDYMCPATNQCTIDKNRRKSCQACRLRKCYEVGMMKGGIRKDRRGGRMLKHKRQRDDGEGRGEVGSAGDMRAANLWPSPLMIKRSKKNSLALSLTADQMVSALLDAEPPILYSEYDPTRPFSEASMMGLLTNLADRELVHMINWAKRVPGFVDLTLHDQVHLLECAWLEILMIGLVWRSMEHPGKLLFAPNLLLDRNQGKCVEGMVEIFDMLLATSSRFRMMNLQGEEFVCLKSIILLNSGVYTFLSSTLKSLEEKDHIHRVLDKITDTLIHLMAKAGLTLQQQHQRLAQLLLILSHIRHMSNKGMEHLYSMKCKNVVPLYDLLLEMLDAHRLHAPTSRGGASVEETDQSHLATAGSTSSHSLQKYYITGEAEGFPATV

`O=C(CCCCCCCn1c(=S)[nH]c2ccccc2c1=O)N1CCN(c2cccc(Cl)c2)CC1`: the molecule was classed as inactive.
The same measure for `N#Cc1ccc(N2CCN(C(=O)CCCCCn3c(=S)[nH]c4ccccc4c3=O)CC2)cc1`: “inactive”.
